These results are taken from PubChem BioAssay (NCI).

This is part of a sample that, as a whole, favours compounds with a hit. Of some 83,000 tested, about 20% had one in any assay.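 Plates (96-well) were seeded with cells, treated with compound at one concentration, and incubated for 48 hours before percent growth was determined.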 A number with no mark means an inactive call. Calls of active or inactive are those of the source. Rule for the calls: active = growth percent below 10; inactive = the rest.

This experiment concerns UACC-257 melanoma. Briefly: NCI-60 one-dose screen, 48 h (100 = growth as untreated, 0 = no growth, -100 = all killed). Conditions: 10 µM unless noted.
Take `C/C=C(\C)C(C(=O)NC1CCCCC1)N(C(=O)C1CCc2cc(F)ccc2O1)c1ccc(Cl)cc1` (centres undefined): the growth was 98.8%.

In the case of `N=C(N)c1ccc(-c2cc(Cl)cc(Cl)c2)cn1`, the growth was 102%. With `COc1ccc(-c2cc(-c3ccccc3)nc(SCCCC(=O)NO)n2)cc1OC`, the growth was -18.2% (active). Consider `CCC(C)/C(=C\C#N)NCCCN/C(=C/C#N)C(C)CC` (centres undefined), for which the growth is 106%.

For the compound `CC1=C(C#N)C(=O)NC(C)C1` (centres undefined), the growth is 102%.

With `COc1cccc(/C=C2\Oc3cc(OCCCN4CCCC4)ccc3C2=O)c1OC`, the growth was 99.3%. The same measure for `COc1cc(C2C3=C(COC3=O)Nc3cc4c(cc32)CCC4)cc2c1OCO2` (centres undefined): 73.1%; for `CCN(CC)c1ccc(/C=C2\Oc3ccc(O)c(I)c3C2=O)cc1`: 80.6%; for `C=C(C)[C@@H]1CC[C@]2(C(=O)O)CC[C@]3(C)[C@H](CC[C@@H]4[C@@]5(C)C[C@@H](CC#Cc6ccc(C(F)(F)F)cc6)[C@H](O)C(C)(C)[C@@H]5CC[C@]43C)[C@@H]12`: 7.33% (active). The same measure for `COc1ccc2c(c1)[nH]c(=O)c1c3cccc(F)c3cn21`: 44.8%; for `CCOC(=O)C1=C(C)NC(C)=C(C(=O)OCC)C1(C)C`: 96.3%; for `COc1cccc(/C=C/C(=O)Nc2cc(OC)c3c(c2)OCO3)c1`: 96.8%. Next, `COc1cccc(-c2nc3sccn3c2-c2ccnc(NCCCNS(=O)(=O)c3ccc(F)cc3)c2)c1`: 35.6%; `COc1ccc(S(=O)(=O)Nc2cc(/C=C\c3cc(OC)c(OC)c(OC)c3)cc(OC)c2OC)cc1`: 51.3%.
